{"source": "paper PMC7819943", "about": "“Rice protein-binding microarrays: a tool to detect cis-acting elements near promoter regions in rice”", "note": "The full ranking holds about 39,000 sequences; the median of “fluorescence intensity (a.u.)” is about 4,300, and the highest 2% start at about 39,000. The sample as a whole holds a higher share of the highest values than the screen did."}
{"target": "T1, OsSMF1 (Oryza sativa, UniProt Q6ZLB0 1-436)", "T1 sequence": "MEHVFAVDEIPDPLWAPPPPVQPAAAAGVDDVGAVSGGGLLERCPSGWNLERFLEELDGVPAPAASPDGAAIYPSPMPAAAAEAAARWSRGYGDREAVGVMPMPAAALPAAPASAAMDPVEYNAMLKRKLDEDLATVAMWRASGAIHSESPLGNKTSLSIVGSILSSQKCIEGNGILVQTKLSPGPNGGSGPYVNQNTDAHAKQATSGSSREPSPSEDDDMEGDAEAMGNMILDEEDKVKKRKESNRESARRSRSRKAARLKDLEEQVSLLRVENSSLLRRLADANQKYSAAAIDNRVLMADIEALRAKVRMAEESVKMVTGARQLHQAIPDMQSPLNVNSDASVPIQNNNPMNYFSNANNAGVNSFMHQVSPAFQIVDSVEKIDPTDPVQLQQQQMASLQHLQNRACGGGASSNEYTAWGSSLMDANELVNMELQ", "assay": "protein-binding microarray (RPBM); PBS, 2% BSA, 51.3 ng/ul salmon testes DNA, 50 uM zinc acetate, 200 nM TF, 25 C, 1 h; high values mean tight binding", "conditions": "protein: recombinant; tags: N-terminal polyhistidine and DsRed monomer fusion (pET32a); chain copies: 2; label: CyDye5-dUTP incorporated in the synthesized complementary strand; 3' TTTTT single-stranded linker to array surface; dsDNA, one strand shown", "in_short": "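Polyhistidine-tagged DsRed fusions of transcription factors, joined at the N-terminus, were expressed in E. coli BL21-CodonPlus and isolated on Ni–NTA. They were incubated at 200 nM for 1 h at 25 °C on a custom Agilent array, double-stranded and BSA-blocked, in PBS with 2% BSA, salmon testes DNA and 50 µM zinc acetate. The binding signal is per-feature fluorescence intensity (arbitrary units) read on an Axon 4000B scanner after washing.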"}
{"sequence": "AAAGTTTTGCATGCCGCTGTCGAAGTCGGCTTCCGCGTAGCGGAGTCACCTAGTGCAG", "binding signal": "32300 fluorescence intensity (a.u.)"}
{"sequence": "AATAGGAAATAAACATTACTGAGAAAAGGGCTCATGTTGGCGGAGTCACCTAGTGCAG", "binding signal": "29300 fluorescence intensity (a.u.)"}
{"sequence": "TCTTTTCTAAGTCATGTTAGACCAATAGAGATTTCTCAAACGGAGTCACCTAGTGCAG", "binding signal": "27600 fluorescence intensity (a.u.)"}
{"sequence": "GCTAGGTTCAACGTCATGCCTCATGTTGTCTATTGCTGTTCGGAGTCACCTAGTGCAG", "binding signal": "4070 fluorescence intensity (a.u.)"}
{"sequence": "CATTTTCCAGGCCAAGCCAGCTCACATCACCAGAGCAACACGGAGTCACCTAGTGCAG", "binding signal": "3720 fluorescence intensity (a.u.)"}
{"sequence": "TATTCTGATTGGAACTTATGAGTCTTGAATTCTTGATTCTCGGAGTCACCTAGTGCAG", "binding signal": "29700 fluorescence intensity (a.u.)"}
{"sequence": "GTCAAAGTTATAAAAGTTTGACCTCAACTTTGTCCAAAACCGGAGTCACCTAGTGCAG", "binding signal": "24200 fluorescence intensity (a.u.)"}
{"sequence": "GTTGACATATGGATCCTGGTGTTATCGACTCAATGTAGAGCGGAGTCACCTAGTGCAG", "binding signal": "5150 fluorescence intensity (a.u.)"}
{"sequence": "TGGGTCCCACGCAATAGTGGACCTGATGAATTGCAGGATTCGGAGTCACCTAGTGCAG", "binding signal": "41100 fluorescence intensity (a.u.)"}
{"sequence": "TTCTTCTTCTATTCCACGTCCACGTGTATGGCCAGGAGTTCGGAGTCACCTAGTGCAG", "binding signal": "16100 fluorescence intensity (a.u.)"}
{"sequence": "GCCCAAAGAAAGAAGGAGGTGGACACGTGGGAGATCTGCGCGGAGTCACCTAGTGCAG", "binding signal": "11200 fluorescence intensity (a.u.)"}
{"sequence": "TTTCTTAACTCGACACGCAATGTATTGTTATTTACGATTCCGGAGTCACCTAGTGCAG", "binding signal": "3740 fluorescence intensity (a.u.)"}
{"sequence": "ACCTTCTAGACAAGGGTATGATGACATGTACCGATCCCAACGGAGTCACCTAGTGCAG", "binding signal": "6680 fluorescence intensity (a.u.)"}
{"sequence": "GCAGCCACGACGCCCGCCAATGCTGCCGCCGCCATCGATGCGGAGTCACCTAGTGCAG", "binding signal": "5300 fluorescence intensity (a.u.)"}
{"sequence": "GCCGCCGCTCCCTCCCAATGACCCGCCGGATCTCCTAGTGCGGAGTCACCTAGTGCAG", "binding signal": "3160 fluorescence intensity (a.u.)"}
{"sequence": "CAGTTGACCGCCACGTAGAACCTGTTCCTCCAGCTCACCACGGAGTCACCTAGTGCAG", "binding signal": "9340 fluorescence intensity (a.u.)"}
{"sequence": "TCTTTGGTGATGGATAATAACCCGATATAAACAATATAGACGGAGTCACCTAGTGCAG", "binding signal": "65000 fluorescence intensity (a.u.)"}
{"sequence": "ATTTAATGTTGTCCTAGCTAGATCCATCCAAGGCTCCAAACGGAGTCACCTAGTGCAG", "binding signal": "3590 fluorescence intensity (a.u.)"}
{"sequence": "ACAGACTTGTTTAAGTTACAAGACGATACTATAAGAATTTCGGAGTCACCTAGTGCAG", "binding signal": "41100 fluorescence intensity (a.u.)"}
{"sequence": "GACGACTGCTGGTACACGGACATGAGGCTGCAGCCGACGACGGAGTCACCTAGTGCAG", "binding signal": "3480 fluorescence intensity (a.u.)"}
{"sequence": "GTGTTCGACGAAATGCCAACAAGGAACGTGGTGGCGTGGACGGAGTCACCTAGTGCAG", "binding signal": "3500 fluorescence intensity (a.u.)"}
{"sequence": "ATATGGCCTTCGGTGGTATCCACGTAGAGCTTTACGTTAACGGAGTCACCTAGTGCAG", "binding signal": "4810 fluorescence intensity (a.u.)"}
{"sequence": "AATTGGGATCAAAGCCTTCATGTTCATAGCAAATCAAGAGCGGAGTCACCTAGTGCAG", "binding signal": "45900 fluorescence intensity (a.u.)"}
{"sequence": "TCGTCGATGTCACCGCCACCACCGTCGTCATCGCTGCCTTCGGAGTCACCTAGTGCAG", "binding signal": "3820 fluorescence intensity (a.u.)"}
{"sequence": "GCTAGCTATTGTTGATTTGTCGTGTTGTAATATATACACTCGGAGTCACCTAGTGCAG", "binding signal": "4680 fluorescence intensity (a.u.)"}
{"sequence": "CTCCACACAGACACACATCCCACCCCACCCACATACACACCGGAGTCACCTAGTGCAG", "binding signal": "3610 fluorescence intensity (a.u.)"}
{"sequence": "ACGGGCCGTGCTTGGGCCAGCGGCTCGGCACGTGGGCCGGCGGAGTCACCTAGTGCAG", "binding signal": "3480 fluorescence intensity (a.u.)"}
{"sequence": "GACACCACCGCCGCCGCCGTCCTCGTCATCTCCAGATCGCCGGAGTCACCTAGTGCAG", "binding signal": "9120 fluorescence intensity (a.u.)"}
{"sequence": "ATTGCAACCGGAGAGCCTGACCAAAGAAATTCAGATCCTTCGGAGTCACCTAGTGCAG", "binding signal": "3200 fluorescence intensity (a.u.)"}
{"sequence": "CCAACGTCGTACATCCCTCCACGTCATCGATCCGCGCCGCCGGAGTCACCTAGTGCAG", "binding signal": "35200 fluorescence intensity (a.u.)"}
{"sequence": "AAATCTCTCTCCACCCTTTCAGCGCGCCACGTGTCCCACACGGAGTCACCTAGTGCAG", "binding signal": "18900 fluorescence intensity (a.u.)"}
{"sequence": "TTAGTTCACCCATCTTGCCAATGCTGTCATCGCCACAGCTCGGAGTCACCTAGTGCAG", "binding signal": "3310 fluorescence intensity (a.u.)"}
{"sequence": "GCCGCACCGGTCGGTTTCAGCGCGTGTGACACGCAGATTCCGGAGTCACCTAGTGCAG", "binding signal": "3500 fluorescence intensity (a.u.)"}
{"sequence": "TTCGCTAACGCCGCGCGTCACGTAGACACGTACTACTAGCCGGAGTCACCTAGTGCAG", "binding signal": "49600 fluorescence intensity (a.u.)"}
{"sequence": "TGCCAATGGTGTGTGCAATTGCAACATGCGTTTGGTTGTGCGGAGTCACCTAGTGCAG", "binding signal": "4100 fluorescence intensity (a.u.)"}
{"sequence": "TATATTCGTGTCATTTAGATACCATACCACATCCTGCTACCGGAGTCACCTAGTGCAG", "binding signal": "3240 fluorescence intensity (a.u.)"}
{"sequence": "CACACTGAGTCAGCTGCCACGTCGGATAAAACCGGAGTCACGGAGTCACCTAGTGCAG", "binding signal": "10500 fluorescence intensity (a.u.)"}
{"sequence": "TGTGCTCAGCCTTAATTAATTAATCGAGCGAGTCATAAGCCGGAGTCACCTAGTGCAG", "binding signal": "3460 fluorescence intensity (a.u.)"}
{"sequence": "CCACATGTCAGGATGCCACGTCATCTCTCTTTCCCCTCTTCGGAGTCACCTAGTGCAG", "binding signal": "33600 fluorescence intensity (a.u.)"}
{"sequence": "CTATTGTATGAATTGGCTATAGATGATTTGGAGGCAGTAGCGGAGTCACCTAGTGCAG", "binding signal": "3800 fluorescence intensity (a.u.)"}
{"sequence": "AATGCCAAGTGGCAGCCTATGAGCGTTTGTAGCATGCCATCGGAGTCACCTAGTGCAG", "binding signal": "41200 fluorescence intensity (a.u.)"}
{"sequence": "CTATAAACTTAGTTAAACTAAAGCTGCTATTTAACTTTGACGGAGTCACCTAGTGCAG", "binding signal": "3280 fluorescence intensity (a.u.)"}
{"sequence": "TGAATGCACGTACTGGTGATGAATCTCTGATGGATGGAAGCGGAGTCACCTAGTGCAG", "binding signal": "3210 fluorescence intensity (a.u.)"}
{"sequence": "ACCATGGTCTAACCTACGTGGCATGCCACGTGTGCGTGTGCGGAGTCACCTAGTGCAG", "binding signal": "56000 fluorescence intensity (a.u.)"}
{"sequence": "ACAAACCAACCAACCCTCCTCGCCGCGGCCGCCGCCACCGCGGAGTCACCTAGTGCAG", "binding signal": "3400 fluorescence intensity (a.u.)"}
{"sequence": "AATCAACAAATAACTAATATTCTTACATCAGCTACTATAACGGAGTCACCTAGTGCAG", "binding signal": "28600 fluorescence intensity (a.u.)"}
{"sequence": "CGACTACGAGACGCGAGGTTGAAGACAAGTAAGTACTCCTCGGAGTCACCTAGTGCAG", "binding signal": "65500 fluorescence intensity (a.u.)"}
{"sequence": "CCTAGCCCTCCTCCTACTCCTCTGCAATGGTAGATTGCGCCGGAGTCACCTAGTGCAG", "binding signal": "47700 fluorescence intensity (a.u.)"}
{"sequence": "GCGCCACCTATAAAACGCCCGCGCGCCCCGCGCCGCCTCCCGGAGTCACCTAGTGCAG", "binding signal": "40300 fluorescence intensity (a.u.)"}
{"sequence": "GCGCCGTCGTCGTCGCTGCCGTGGCGCCGCCGCGGCCACCCGGAGTCACCTAGTGCAG", "binding signal": "6800 fluorescence intensity (a.u.)"}
{"sequence": "GAATTGCCACGTAAGCACCACGTCAGTGCCATGTCAGATGCGGAGTCACCTAGTGCAG", "binding signal": "52400 fluorescence intensity (a.u.)"}
{"sequence": "CCCGTCGTTGTCCACCCCGTCCCATTCCACGACCGTCGTCCGGAGTCACCTAGTGCAG", "binding signal": "3390 fluorescence intensity (a.u.)"}
{"sequence": "CTGACGAATATACAGGAGGGAACCGAATGGCGCGCAATTGCGGAGTCACCTAGTGCAG", "binding signal": "21700 fluorescence intensity (a.u.)"}
{"sequence": "ACCTGTTGTACTTAGTTACGGCGACACGTTTGCATCAGGCCGGAGTCACCTAGTGCAG", "binding signal": "6860 fluorescence intensity (a.u.)"}
{"sequence": "TATTTGGTTTTGTAGGGGTTGGTTTGGGAAAATTGGAAAGCGGAGTCACCTAGTGCAG", "binding signal": "4240 fluorescence intensity (a.u.)"}
{"sequence": "AGAAGGGGAGAAAAGGAAACCGATCTCGGTCATGGCCACGCGGAGTCACCTAGTGCAG", "binding signal": "50900 fluorescence intensity (a.u.)"}
